Experimental data taken from PubChem BioAssay AID1159580 (chemical genetic matrix, 2015).
Where “and” joins values, the source holds several entries; their conditions need not be identical. Equal values may be shown once. The campaign covered roughly 5,500 compounds. About 2,000 (36%) were called active. Roughly 18% stayed inconclusive and do not appear here. Rule as the data show it: active = normalized growth mostly below about 0.91 (no sharp cut-off); inconclusive = no clear call, values can overlap the other calls; inactive = mostly above about 0.92. This is one part of the list.

Assay: chemical genetic growth profiling, strain panel (AID 1159580);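 also: tested at 20 µM; growth read once vehicle control cultures reached saturation at 30 °C; 1 = growth at the plate median or of vehicle wells; lower values mean less growth of the strain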
Settings: S. cerevisiae deletion strains, growth OD
[1] = locus YGR078C, strain PAC10, stronger effect = lower value
[2] = locus YGR229C, strain SMI1, stronger effect = lower value
[3] = locus YJR075W, strain HOC1, stronger effect = lower value
[4] = locus YAL013W, strain DEP1, stronger effect = lower value
[5] = locus YBR229C, strain ROT2, stronger effect = lower value
[6] = locus YDL101C, strain DUN1, stronger effect = lower value
[7] = locus YDR150W, strain NUM1, stronger effect = lower value
[8] = locus YEL061C, strain CIN8, stronger effect = lower value
[9] = locus YHR030C, strain SLT2, stronger effect = lower value
[10] = locus YJR043C, strain POL32, stronger effect = lower value
[11] = locus YLR039C, strain RIC1, stronger effect = lower value
[12] = locus YLR262C, strain YPT6, stronger effect = lower value
[13] = locus YMR263W, strain SAP30, stronger effect = lower value
[14] = locus YPL055C, strain LGE1, stronger effect = lower value
[15] = locus YPL241C, strain CIN2, stronger effect = lower value

Measured: normalized growth

NC1C=CC=C(C(=O)O)C1 (stereo not given)
inactive: locus YAL040C, strain CLN3, stronger effect = lower value 0.969 | locus YCL061C, strain MRC1 (second series), stronger effect = lower value 0.989 | locus YER002W, strain NOP16, stronger effect = lower value 0.992 | [1] 1 | [2] 0.999 | [3] 0.994 | locus YNL175C, strain NOP13, stronger effect = lower value 0.995 | locus YNL197C, strain WHI3, stronger effect = lower value 0.979 | locus YNL224C, strain SQS1, stronger effect = lower value 1 | locus YOR083W, strain WHI5 (second series), stronger effect = lower value 0.986

Fc1cc2n[nH]nc2cc1Cl
inactive: [4] 1 | [5] 0.989 | [6] 0.97 | [7] 0.919 | [8] 0.992 | [1] 0.972 | [9] 0.977 | locus YHR087W, strain rtc3, stronger effect = lower value 0.997 | [10] 0.997 | [3] 0.958 | [11] 1.06 | locus YLR058C, strain SHM2 (second series), stronger effect = lower value 0.978 | locus YLR085C, strain ARP6, stronger effect = lower value 0.94 | [12] 1.06 | locus YML094W, strain GIM5, stronger effect = lower value 0.979 | locus YMR219W, strain ESC1, stronger effect = lower value 0.985 | [13] 0.931 | locus YNL153C, strain GIM3, stronger effect = lower value 0.995 | locus YNL298W, strain CLA4 (second series), stronger effect = lower value 0.977 | locus YNL322C, strain KRE1, stronger effect = lower value 0.974 | locus YNR030W, strain Alg12, stronger effect = lower value 0.993 | [14] 0.931 | [15] 0.978 | locus YPR135W, strain CTF4, stronger effect = lower value 0.945

CC(=O)O[C@H]1C[C@@H](OC(C)=O)C(C)(C)C2C[C@@H](OC(C)=O)[C@@]3(C)C4=CC(=O)O[C@@H](c5ccoc5)[C@]4(C)CCC3[C@]21C (stereo not given in full)
inactive: [4] 1.01 | locus YAL021C, strain ccr4, stronger effect = lower value 1.02 | locus YAL026C, strain drs2, stronger effect = lower value 1 | locus YAL030W, strain snc1, stronger effect = lower value 0.998 | locus YBL061C, strain skt5, stronger effect = lower value 0.997 | locus YBR009C, strain hhf1, stronger effect = lower value 0.99 | locus YBR021W, strain FUR4, stronger effect = lower value 0.993 | locus YBR023C, strain chs3, stronger effect = lower value 0.982 | locus YBR171W, strain sec66, stronger effect = lower value 1 | [5] 1 | locus YBR231C, strain swc5, stronger effect = lower value 0.989 | locus YBR279W, strain paf1, stronger effect = lower value 1 | locus YCL011C, strain gbp2, stronger effect = lower value 1 | locus YCL016C, strain dcc1, stronger effect = lower value 0.997 | locus YCL029C, strain bik1, stronger effect = lower value 1 | locus YCL061C, strain MRC1, stronger effect = lower value 0.994 | locus YCL069W, strain vba3, stronger effect = lower value 1.01 | locus YCR088W, strain abp1, stronger effect = lower value 0.999 | locus YDL005C, strain med2, stronger effect = lower value 0.989 | locus YDL035C, strain GPR1, stronger effect = lower value 1.01 | locus YDL040C, strain nat1, stronger effect = lower value 0.983 | locus YDL074C, strain BRE1, stronger effect = lower value 0.993 | [6] 1 | locus YDL185W, strain tfp1, stronger effect = lower value 1.01 | locus YDL192W, strain arf1, stronger effect = lower value 1 | locus YDR001C, strain nth1, stronger effect = lower value 1 | locus YDR069C, strain doa4, stronger effect = lower value 0.983 | locus YDR101C, strain arx1, stronger effect = lower value 1 | locus YDR137W, strain rgp1, stronger effect = lower value 0.998 | [7] 1.01 | locus YDR159W, strain sac3, stronger effect = lower value 0.968 | locus YDR162C, strain NBP2, stronger effect = lower value 1.03 | locus YDR195W, strain ref2 0.961 | locus YDR297W, strain sur2, stronger effect = lower value 1 | locus YDR318W, strain mcm21, stronger effect = lower value 1 | locus YDR334W, strain swr1, stronger effect = lower value 0.997 | locus YDR335W, strain msn5, stronger effect = lower value 1 | locus YDR388W, stronger effect = lower value 0.999 | locus YDR392W, strain spt3, stronger effect = lower value 0.963 | locus YDR502C, strain sam2, stronger effect = lower value 0.98 | locus YEL003W, strain gim4, stronger effect = lower value 1.01 | locus YEL037C, strain rad23, stronger effect = lower value 1.02 | locus YEL061C, strain CIN8 (second series), stronger effect = lower value 1 | [8] 0.997 | locus YER015W, strain faa2, stronger effect = lower value 0.998 | locus YER016W, strain bim1, stronger effect = lower value 0.991 | locus YER110C, stronger effect = lower value 0.997 | locus YER111C, strain swi4, stronger effect = lower value 1 | locus YER155C, strain BEM2 (second series), stronger effect = lower value 0.975 | locus YER155C, strain BEM2, stronger effect = lower value 0.995 | locus YER167W, strain BCK2, stronger effect = lower value 1.01 | locus YFR010W, strain ubp6, stronger effect = lower value 1.01 | locus YGL078C, strain dbp3, stronger effect = lower value 1.01 | locus YGL086W, strain mad1, stronger effect = lower value 0.985 | locus YGL167C, strain pmr1, stronger effect = lower value 0.996 | locus YGL173C, strain kem1, stronger effect = lower value 1 | locus YGL227W, strain vid30, stronger effect = lower value 0.998 | locus YGL240W, strain doc1, stronger effect = lower value 0.973 | locus YGL248W, strain PDE1, stronger effect = lower value 1 | locus YGL253W, strain hxk2, stronger effect = lower value 1.01 | [1] 1.01 | locus YGR135W, strain pre9, stronger effect = lower value 0.992 | [2] 1.05 | locus YGR252W, strain gcn5, stronger effect = lower value 0.922 | locus YHR013C, strain ard1, stronger effect = lower value 0.987 | locus YHR027C, strain rpn1, stronger effect = lower value 0.994 | [9] 1.01 and 0.97 | locus YHR079C, strain IRE1 (second series), stronger effect = lower value 1 | locus YHR079C, strain IRE1, stronger effect = lower value 0.982 | locus YHR094C, strain hxt1, stronger effect = lower value 1 | locus YHR129C, strain ARP1, stronger effect = lower value 1.01 | locus YHR142W, strain chs7, stronger effect = lower value 1.03 | locus YHR200W, strain rpn10, stronger effect = lower value 0.993 | locus YIL066C, strain RNR3, stronger effect = lower value 1.01 | locus YIL073C, strain SPO22, stronger effect = lower value 1.03 | locus YIL125W, strain kgd1, stronger effect = lower value 0.995 | locus YIR030C, strain dcg1, stronger effect = lower value 0.998 | locus YJL092W, strain hpr5, stronger effect = lower value 1.01 | locus YJL095W, strain BCK1 (second series), stronger effect = lower value 1 | locus YJL095W, strain BCK1, stronger effect = lower value 1.01 and 0.953 | locus YJL115W, strain asf1, stronger effect = lower value 0.999 | locus YJL129C, strain trk1, stronger effect = lower value 1.01 | locus YJL134W, strain LCB3, stronger effect = lower value 1.01 | locus YJL154C, strain vps35, stronger effect = lower value 0.999 | locus YJL164C, strain tpk1, stronger effect = lower value 1 | locus YJL166W, strain qcr8, stronger effect = lower value 0.994 | locus YJL168C, strain set2, stronger effect = lower value 0.994 | locus YJL187C, strain SWE1 (second series), stronger effect = lower value 1.01 | locus YJL187C, strain SWE1, stronger effect = lower value 0.997 | [10] 1.01 | locus YJR066W, strain TOR1, stronger effect = lower value 0.941 | locus YKL009W, strain mrt4, stronger effect = lower value 0.99 | locus YKL068W, stronger effect = lower value 1.01 | locus YKL085W, strain MDH1 (second series), stronger effect = lower value 0.991 | locus YKL085W, strain MDH1, stronger effect = lower value 0.991 | locus YKL160W, strain elf1, stronger effect = lower value 0.995 | locus YKR001C, strain vps1, stronger effect = lower value 0.992 | locus YKR026C, strain gcn3, stronger effect = lower value 1.01 | locus YKR091W, strain srl3, stronger effect = lower value 1 | locus YLL001W, strain dnm1, stronger effect = lower value 1.02 | locus YLL026W, stronger effect = lower value 0.998 | locus YLL041C, strain sdh2, stronger effect = lower value 1 | locus YLR027C, strain aat2, stronger effect = lower value 0.982 | [11] 1.05 | locus YLR058C, strain SHM2, stronger effect = lower value 1.01 | locus YLR102C, strain apc9, stronger effect = lower value 0.989 | locus YLR113W, strain HOG1, stronger effect = lower value 1.03 | locus YLR221C, strain rsa3, stronger effect = lower value 0.989 | locus YLR258W, strain gsy2, stronger effect = lower value 0.978 | locus YLR262C, strain YPT6 (second series), stronger effect = lower value 0.983 | [12] 1.09 | locus YLR268W, strain sec22, stronger effect = lower value 1.01 | locus YLR320W, strain mms22, stronger effect = lower value 0.977 | locus YLR330W, strain CHS5, stronger effect = lower value 1.01 | locus YLR342W, strain FKS1, stronger effect = lower value 0.991 | locus YLR357W, strain rsc2, stronger effect = lower value 0.994 | locus YLR370C, strain arc18, stronger effect = lower value 1 | locus YLR371W, strain rom2, stronger effect = lower value 0.995 | locus YLR384C, strain iki3, stronger effect = lower value 0.977 | locus YLR418C, strain cdc73, stronger effect = lower value 0.973 | locus YML016C, strain PPZ1, stronger effect = lower value 1 | locus YML032C, strain rad52, stronger effect = lower value 1 | locus YML120C, strain ndi1, stronger effect = lower value 1 | locus YML124C, strain tub3, stronger effect = lower value 0.998 | locus YMR058W, strain fet3, stronger effect = lower value 1.02 | locus YMR078C, strain ctf18, stronger effect = lower value 0.989 | locus YMR125W, strain sto1, stronger effect = lower value 0.998 | locus YMR129W, stronger effect = lower value 1.01 | locus YMR205C, strain PFK2, stronger effect = lower value 1.01 | locus YMR223W, strain ubp8, stronger effect = lower value 0.988 | locus YMR231W, strain pep5, stronger effect = lower value 0.962 | [13] 1.01 | locus YMR307W, strain GAS1, stronger effect = lower value 1.05 | locus YNL067W, strain RPL9B, stronger effect = lower value 1.01 | locus YNL071W, strain lat1, stronger effect = lower value 1.01 | locus YNL183C, strain NPR1, stronger effect = lower value 0.961 | locus YNL209W, strain ssb2, stronger effect = lower value 0.992 | locus YNL233W, strain BNI4, stronger effect = lower value 1.02 | locus YNL248C, strain rpa49, stronger effect = lower value 1 | locus YNL250W, strain rad50, stronger effect = lower value 1.01 | locus YNL271C, strain bni1, stronger effect = lower value 1 | locus YNL298W, strain CLA4, stronger effect = lower value 0.995 | locus YNL307C, strain MCK1, stronger effect = lower value 0.995 | locus YNL322C, strain KRE1 (second series), stronger effect = lower value 0.992 | locus YNR049C, strain mso1, stronger effect = lower value 1 | locus YNR052C, strain pop2, stronger effect = lower value 0.995 | locus YOL006C, strain TOP1, stronger effect = lower value 1 | locus YOL012C, strain htz1 0.751 | locus YOL147C, strain pex11, stronger effect = lower value 0.996 | locus YOR001W, strain rrp6, stronger effect = lower value 0.979 | locus YOR061W, strain CKA2, stronger effect = lower value 1 | locus YOR069W, strain VPS5, stronger effect = lower value 0.999 | locus YOR070C, strain gyp1, stronger effect = lower value 1.01 | locus YOR080W, strain dia2, stronger effect = lower value 0.981 | locus YOR083W, strain WHI5, stronger effect = lower value 1.01 | locus YOR106W, strain vam3, stronger effect = lower value 1 | locus YOR136W, strain idh2, stronger effect = lower value 0.991 | locus YOR144C, strain elg1, stronger effect = lower value 0.99 | locus YOR184W, strain ser1, stronger effect = lower value 0.999 | locus YOR231W, strain MKK1, stronger effect = lower value 0.978 | locus YOR265W, strain rbl2, stronger effect = lower value 0.993 | locus YOR270C, strain vph1, stronger effect = lower value 1.04 | locus YOR290C, strain snf2, stronger effect = lower value 1 | locus YOR316C, strain cot1, stronger effect = lower value 1 | locus YPL051W, strain arl3, stronger effect = lower value 0.977 | [14] 1.01 | locus YPL078C, strain atp4, stronger effect = lower value 1 | locus YPL106C, strain sse1, stronger effect = lower value 0.975 | locus YPL240C, strain hsp82, stronger effect = lower value 0.997 | [15] 1.01 | locus YPL256C, strain CLN2, stronger effect = lower value 0.957 | locus YPR119W, strain clb2, stronger effect = lower value 0.995 | locus YPR141C, strain kar3, stronger effect = lower value 1.01 | locus YPR163C, strain tif3, stronger effect = lower value 1 | locus YPR167C, strain met16, stronger effect = lower value 0.995 | strain wtn01, stronger effect = lower value 0.993
